Test results published in PubChem BioAssay (NCATS).
Results filed as inconclusive are left out. Active and inactive are the calls of the source. The call rests on the fitted dose curve; in most records, active means well fitted curve in the direction sought with a large enough effect; inconclusive means small, poorly fitted or top-dose-only effect, or another doubt; inactive means no such curve, though single readings can be large; an effect the other way counts as inactive or inconclusive.

Experiments:
[1] = system: CAOV3; test: Primary qHTS to identify gynecologic anti-cancer compounds using libraries of approved drugs and bioactive compounds (AID 1345084); details: Gynecologic cancer cell panel viability, ATPlite luminescence, 48 h; series mostly up to 57.5 µM; further: nearly all actives have a fitted effect of over 55% in size
Method in brief: (§1)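 Cell viability after 48 h drug treatment, ATPlite luminescence readout; five doses.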

[2] = system: CASKI; test: as above; details: Gynecologic cancer cell panel viability, ATPlite luminescence, 48 h; series mostly up to 57.5 µM
Method in brief: as §1

[3] = system: Es-2; test: as above; details: Gynecologic cancer cell panel viability, ATPlite luminescence, 48 h; series mostly up to 57.5 µM
Method in brief: as §1

[4] = system: HeLa; test: as above; details: Gynecologic cancer cell panel viability, ATPlite luminescence, 48 h; series mostly up to 57.5 µM
Method in brief: as §1

[5] = system: Hek293T; test: as above; details: Gynecologic cancer cell panel viability, ATPlite luminescence, 48 h, control line for the selectivity index; series mostly up to 57.5 µM
Method in brief: as §1

[6] = system: JEG-3; test: as above; details: Gynecologic cancer cell panel viability, ATPlite luminescence, 48 h; series mostly up to 57.5 µM
Method in brief: as §1

[7] = system: OV90; test: as above; details: Gynecologic cancer cell panel viability, ATPlite luminescence, 48 h; series mostly up to 57.5 µM
Method in brief: as §1

[8] = system: PA-1; test: as above; details: Gynecologic cancer cell panel viability, ATPlite luminescence, 48 h; series mostly up to 57.5 µM
Method in brief: as §1

[9] = system: Tov-21-G; test: as above; details: Gynecologic cancer cell panel viability, ATPlite luminescence, 48 h; series mostly up to 57.5 µM
Method in brief: as §1

[10] = system: Tov112D; test: as above; details: Gynecologic cancer cell panel viability, ATPlite luminescence, 48 h; series mostly up to 57.5 µM
Method in brief: as §1

[11] = Drug repurposing screens with cells derived from glioblastoma tumor samples (AID 1345199); details: GBM patient neurospheres viability, ATP luminescence, 48 h; further: nearly all actives have a fitted effect of over 40% in size
Method in brief: (§2)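 Primary testing used CD133+ neurospheres from four GBM patients, seven concentrations, 48 h exposure and ATP-based viability; confirmation added three slower-growing patient lines.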

[12] = system: astro; test: as above; details: viability, ATP luminescence, 48 h; series mostly up to 45.9 µM
Method in brief: as §2

[13] = system: SKOV3; test: Primary qHTS to identify gynecologic anti-cancer compounds using libraries of approved drugs and bioactive compounds (AID 1345084); details: Gynecologic cancer cell panel viability, ATPlite luminescence, 48 h; series mostly up to 57.5 µM; further: nearly all actives have a fitted effect of over 55% in size
Method in brief: as §1
On the % scale 0 is the no-effect control and ±100 the full control effect.

COC(=O)C1C(CC(C)=O)C=CC(O)C12Oc1cc(C)cc(O)c1C2=O (stereo not given)
inactive: Potency [1] | Potency [2] | Potency [3] | Potency [4] | Potency [5] | Potency [6] | Potency [7] | Potency [8] | Potency [9] | Potency [10]

COc1ccc(C(=O)O[C@H]2CC(C)=CC[C@@]3(C)[C@@H](OC(C)=O)C[C@@](O)(C(C)C)[C@H]23)cc1
inactive: Potency [1] | Potency [2] | Potency [3] | Potency [4] | Potency [5] | Potency [6] | Potency [7] | Potency [8] | Potency [9] | Potency [10]

OC[C@H]1O[C@@H](n2cnc3c2NC=NC[C@H]3O)C[C@@H]1O
inactive: Potency [1] | Potency [2] | Potency [3] | Potency [4] | Potency [5] | Potency [6] | Potency [7] | Potency [8] | Potency [9] | Potency [10] | activity, negative = cell killing ([11]; at 45.9 µM (top of the series), tumour line B) 2.62% | activity, negative = cell killing ([11]; at 45.9 µM (top of the series), tumour line D) -21% | activity, negative = cell killing ([11]; at 46 µM (top of the series), tumour line A) -9.89% | activity, negative = cell killing ([11]; at 46.1 µM (top of the series), tumour line C) 8.32% | Potency [12]

CNC(=O)O[C@H]1COc2ccc(N3CCN(C4COC4)CC3)cc2[C@@H]1NC(=O)c1ccc(F)cc1
inactive: Potency [1] | Potency [2] | Potency [3] | Potency [4] | Potency [5] | Potency [6] | Potency [7] | Potency [8] | Potency [9] | Potency [10]

CCCCS(=O)(=O)Nc1ncnc(OCCOc2ncc(Br)cn2)c1-c1ccc(Br)cc1
inactive: Potency [1] | Potency [2] | Potency [3] | Potency [4] | Potency [5] | Potency [6] | Potency [7] | Potency [8] | Potency [9] | Potency [10]

C[C@@H]1O[C@@H](O[C@H]2[C@H](OC(=O)[C@]34CCC(C)(C)C[C@H]3C3=CCC5[C@@]6(C)C[C@H](O)[C@H](O[C@@H]7O[C@H](CO)[C@@H](O[C@@H]8O[C@H](CO)[C@@H](O)[C@H](O)[C@H]8O)[C@H](O)[C@H]7O)[C@@](C)(CO)C6[C@H](O)C[C@@]5(C)[C@]3(C)C[C@H]4O)OC[C@H](O)[C@@H]2O)[C@H](O)[C@H](O)[C@H]1O[C@@H]1OC[C@@H](O)[C@H](O[C@@H]2OC[C@](O)(CO)[C@H]2O)[C@H]1O (stereo not given in full)
inactive: activity change, negative = cytotoxicity [1] 18.5% [at 6.55 µM] | activity change, negative = cytotoxicity [2] 12.9% [at 6.55 µM] | activity change, negative = cytotoxicity [3] 5.24% [at 6.55 µM] | activity change, negative = cytotoxicity [4] 5.03% [at 6.55 µM] | activity change, negative = cytotoxicity [5] 1.73% [at 6.55 µM] | activity change, negative = cytotoxicity [6] 7.67% [at 6.55 µM] | activity change, negative = cytotoxicity [7] 4.05% [at 6.55 µM] | activity change, negative = cytotoxicity [8] -7.05% [at 6.55 µM] | activity change, negative = cytotoxicity [9] 2.26% [at 6.55 µM] | activity change, negative = cytotoxicity [10] 2.65% [at 6.55 µM]

CC(C(=O)O)C1CCC2(C)C3C(=O)C=C4C(CCC(=O)C4(C)C)C3(C)CCC12C (stereo not given)
inactive: Potency [1] | Potency [2] | Potency [3] | Potency [4] | Potency [5] | Potency [6] | Potency [7] | Potency [8] | Potency [9] | Potency [10]

C[C@@H]1O[C@@H](OC[C@H]2O[C@@H](OCCc3ccccc3)[C@H](O)[C@@H](O)[C@@H]2O)[C@H](O)[C@H](O)[C@H]1O
inactive: Potency [1] | Potency [2] | Potency [3] | Potency [4] | Potency [5] | Potency [6] | Potency [7] | Potency [13] | Potency [9] | Potency [10]

CC1(C)CC(=O)N(CCCCN2CCN(c3ncccn3)CC2)C(=O)C1
inactive: Potency [1] | Potency [2] | Potency [3] | Potency [4] | Potency [5] | Potency [6] | Potency [7] | Potency [13] | Potency [9] | Potency [10]
